A number with no mark means an inactive call. How the calls were made is not given here.
Biological target: L-lactate dehydrogenase (Plasmodium falciparum (isolate CDC / Honduras)) (UniProt Q27743)
Assay: PfLDH activity inhibition – cell lysate, 3D7 strain, counter-screen for P. falciparum growth inhibition project (AID 2304);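 further: 0% = vehicle and 100% = reference inhibitor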
Settings: P. falciparum 3D7 crude extract, LDH APAD/NBT absorbance; at 2 µM; hits give high values

L-lactate dehydrogenase (Plasmodium falciparum (isolate CDC / Honduras)), sequence (Q27743 whole entry, looked up): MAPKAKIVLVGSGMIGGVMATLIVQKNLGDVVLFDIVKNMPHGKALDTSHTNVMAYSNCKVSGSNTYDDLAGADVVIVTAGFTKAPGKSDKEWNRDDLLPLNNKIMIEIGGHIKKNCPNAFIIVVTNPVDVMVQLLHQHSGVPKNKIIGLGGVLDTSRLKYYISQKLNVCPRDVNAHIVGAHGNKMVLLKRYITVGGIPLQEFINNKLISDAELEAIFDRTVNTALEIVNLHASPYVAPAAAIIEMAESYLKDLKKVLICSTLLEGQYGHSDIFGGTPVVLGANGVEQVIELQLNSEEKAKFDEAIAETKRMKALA

Compound | inhibition
CCN(CC)CCCNC(=O)/C(=C/C=C/c1cc2cc(Cl)c(Cl)cc2[nH]1)OC | -2%
O=C1OC2(CN1CC1CCN(Cc3ccc(-n4ccnc4)cc3)C1)c1ccccc1-c1ccccc12 (stereo not given) | -2%
Cc1ccc(NC(=O)c2ccc3ncccc3c2)cc1OC1CCN(CCC(C)C)CC1 | -4%
Nc1ncc(-c2ccc(F)cc2)cc1-c1nc2ccc(Cl)cc2[nH]1 | 0%
N#Cc1ccccc1N1CCN(C2CCC(NC(=O)c3n[nH]c4cc(C(F)(F)F)ccc34)CC2)CC1 (stereo not given) | -4%
Cc1ccc(NC(=O)N2CCN(CCCCCNC(=O)/C=C/c3ccc(Cl)c(Cl)c3)CC2)cc1C | 0%
Cc1nnc(NC(=O)c2cn(-c3ccccc3)nc2-c2ccccc2C)o1 | 1%
CN1CCN(c2cc3c(cc2Cl)CCN3C(=O)Nc2ccc(NC(=O)c3ccc(C(F)(F)F)cc3)cc2)CC1 | -4%
Cc1ccc(-c2ccc3c(c2)C=C(C(=O)NC2CCN(CCNC(=O)c4cccs4)CC2)CCC3)cc1 | -1%
COC(=O)c1ccc(NC(=O)Nc2ccc(Cn3ncc(N4CCCNCC4)c(Cl)c3=O)cc2)cc1 | -1%
CC1(C)N=C(N)N=C(N)N1OCCCOc1cc(Cl)cc(Cl)c1 | 0%
O=C(Nc1ccc2ccccc2c1)c1ccc(CN2CCC(Cc3ccccc3)CC2)cc1 | -8%
Cc1cc2c(cc1Cl)N(C(=O)Nc1cc(F)cc(-c3cncnc3)c1)CC2 | -6%
COc1ccc(C2=CCN(c3ccc(Cl)c(Cl)c3)C2=O)cc1OCCN1CCCCC1 | -2%
COc1ccc(CNC(=O)c2cnc3c(O)cccc3c2Nc2cccc(NC(=O)c3ccc(Cl)c([N+](=O)[O-])c3)c2)cc1 | 1%
C=CCN1C(=O)C(=Cc2cc(Br)ccc2O)SC1=Nc1ccccc1 | -4%
O=C(Nc1ccc(F)cc1)NC1CCN(c2ccnc3cc(Cl)ccc23)C1 (stereo not given) | 2%
CC(C)c1ccc(CN2CCC(NC(=O)c3ccc(-c4cccc(F)c4)s3)CC2)cc1 | 3%
O=C(Nc1ccc(OC2CCN(Cc3ccccc3)C2)c(Cl)c1)c1ccco1 (stereo not given) | 6%
CN1CCN(Cc2cccc(-c3cc4nccc(Nc5ccc(Oc6ccccc6)cc5)c4cc3Cl)c2)CC1 | -3%

Compound | inhibition
COc1ccc(CC(=O)NC(CCCN2CCC(c3ccccc3)CC2)c2ccc(Cl)c(Cl)c2)cc1OC (stereo not given) | -7%
NC1CCN(Cc2cccc(-c3cccc(-c4nc5ccccc5[nH]4)c3)c2)C1 (stereo not given) | -3%
COc1c(Br)cc(Br)cc1C(C)=O | 1%
N[C@@H](CCNC1CCN(c2cccc(C(F)(F)F)c2)CC1)Cc1ccc(F)c(F)c1 | -1%
COc1ccc(CN2CCCN(Cc3cccc(NC(=O)c4ccc(Cl)c(Cl)c4)c3)CC2)cc1 | 5%
CN(C)CCOc1cc(O)c2c(c1)OC(C)(C)C=C2c1cccs1 | -2%
COc1nc(-n2ccc(=N)cc2)nc2ccccc12 | 1%
CCC(C)C(COC(=O)c1cc(OC)c(OC)c(OC)c1)N(C)CCN(C)C(COC(=O)c1cc(OC)c(OC)c(OC)c1)C(C)CC (stereo not given) | 3%
CSc1ccc(C=CC(=O)NC(=O)c2ccccc2O)cc1 | 4%
O=C(N[C@@H](CC1CCCCC1)C(=O)NCc1cccc2ccccc12)c1ccc(O)c(-c2ccc(Cl)c(Cl)c2)c1 | 2%
Cc1ccc(C(C)C)c(Oc2cnc(NC(CO)c3ccccc3)nc2N)c1 (stereo not given) | 4%
CS(=O)(=O)CCNCc1nc(-c2ccc3c(=O)[nH]cnc3c2)cs1 | 0%
CN1CCN(c2cccc(-c3nnc(-c4ccc(OCC(=O)NCc5ccc(C(F)(F)F)cc5)c([N+](=O)[O-])c4)o3)c2)CC1 | -4%
COC(=O)c1sc2ccccc2c1NC(=O)c1ccc(C)c(C)c1 | -7%
c1ccc(CN2CCN(c3cc(-c4cncc(-c5ccccc5)c4)nc(-c4ccccc4)n3)CC2)cc1 | 0%
CCC(C)CN1CCN(c2ccc(NC(=O)c3cccs3)cc2)CC1C (stereo not given) | 1%
COc1ccc2nc3cc(Cl)ccc3c(Nc3ccc(O)c(CN4CC5CCC(CC5)C4)c3)c2c1 | 3%
CC(C)(O)CC(C)(C)c1cc(Cl)ccc1O | 7%
COc1ccc(NS(=O)(=O)c2ccc(C(=O)Nc3ccc(OC(F)(F)F)cc3)cc2)cc1N1CCN(CC2CC2)CC1 | 3%
COc1ccc2nccc([C@@H](O)CN3CCC(NC(=O)c4cc5cccnc5[nH]4)CC3)c2c1 | 2%
